# Assay results as given in article PMC7862700, “An all-to-all approach to the identification of sequence-specific readers for epigenetic DNA modifications on cytosine”.
# Tests used:
# Test in all cases: DAPPL (digital affinity profiling via proximity ligation, sequencing); 10 mM Tris-HCl pH 7.5, 50 mM NaCl, 1 mM DTT, 4% glycerol, room temperature, 30 min; GST-TFs on glutathione beads, 16-mer random dsDNA library, 0.1% formaldehyde crosslink after washing; high values mean tight binding
# [1] = molecular target: T1, FEV (Homo sapiens, UniProt Q99581 1-238); conditions: protein: recombinant; tags: N-terminal GST; dsDNA, one strand shown
# T1 sequence: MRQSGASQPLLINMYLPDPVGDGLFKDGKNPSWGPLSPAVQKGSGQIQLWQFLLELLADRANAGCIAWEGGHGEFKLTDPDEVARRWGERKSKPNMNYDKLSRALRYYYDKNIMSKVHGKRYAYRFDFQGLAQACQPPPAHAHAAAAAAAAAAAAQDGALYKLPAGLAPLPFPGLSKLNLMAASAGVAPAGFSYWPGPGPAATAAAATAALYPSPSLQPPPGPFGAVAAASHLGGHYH
# Method in brief: (§1)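 Binding signal is each hexamer's read frequency for a factor divided by its frequency in the tag-only sample. The factors were GST-fused human transcription factors from yeast, captured on glutathione beads, DNA-barcoded and pooled with that sample. Pools were incubated with 200 nmole of a random double-stranded 16-mer DNA library in Tris/NaCl/DTT/glycerol buffer at room temperature for 30 min, then washed, crosslinked with 0.1% formaldehyde, proximity-ligated with BsaI/T4 ligase (1 h, 37 °C), PCR-amplified and sequenced on an Illumina NextSeq500.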
# [2] = molecular target: ETV5 (Homo sapiens, UniProt P41161 1-510); conditions: protein: recombinant; tags: N-terminal GST; dsDNA, one strand shown
# Sequence of ETV5 (P41161 whole entry): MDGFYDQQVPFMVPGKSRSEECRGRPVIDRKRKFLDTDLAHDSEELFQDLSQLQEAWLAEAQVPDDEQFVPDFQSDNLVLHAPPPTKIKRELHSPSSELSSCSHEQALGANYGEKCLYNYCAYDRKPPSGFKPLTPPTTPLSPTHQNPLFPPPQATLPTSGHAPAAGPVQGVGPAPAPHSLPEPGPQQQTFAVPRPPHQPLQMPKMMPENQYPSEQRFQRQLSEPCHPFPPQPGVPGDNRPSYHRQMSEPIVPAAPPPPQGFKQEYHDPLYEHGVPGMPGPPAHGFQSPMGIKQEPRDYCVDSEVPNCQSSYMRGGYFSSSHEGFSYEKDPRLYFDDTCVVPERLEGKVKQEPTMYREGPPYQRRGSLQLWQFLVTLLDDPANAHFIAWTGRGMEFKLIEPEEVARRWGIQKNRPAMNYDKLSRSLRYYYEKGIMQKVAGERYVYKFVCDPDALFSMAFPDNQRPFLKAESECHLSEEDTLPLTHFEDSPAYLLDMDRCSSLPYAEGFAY
# Method in brief: as §1
# [3] = molecular target: HSF1 (Homo sapiens, UniProt Q00613 1-529); conditions: protein: recombinant; tags: N-terminal GST; chain copies: 3; dsDNA, one strand shown
# Sequence of HSF1 (Q00613 whole entry): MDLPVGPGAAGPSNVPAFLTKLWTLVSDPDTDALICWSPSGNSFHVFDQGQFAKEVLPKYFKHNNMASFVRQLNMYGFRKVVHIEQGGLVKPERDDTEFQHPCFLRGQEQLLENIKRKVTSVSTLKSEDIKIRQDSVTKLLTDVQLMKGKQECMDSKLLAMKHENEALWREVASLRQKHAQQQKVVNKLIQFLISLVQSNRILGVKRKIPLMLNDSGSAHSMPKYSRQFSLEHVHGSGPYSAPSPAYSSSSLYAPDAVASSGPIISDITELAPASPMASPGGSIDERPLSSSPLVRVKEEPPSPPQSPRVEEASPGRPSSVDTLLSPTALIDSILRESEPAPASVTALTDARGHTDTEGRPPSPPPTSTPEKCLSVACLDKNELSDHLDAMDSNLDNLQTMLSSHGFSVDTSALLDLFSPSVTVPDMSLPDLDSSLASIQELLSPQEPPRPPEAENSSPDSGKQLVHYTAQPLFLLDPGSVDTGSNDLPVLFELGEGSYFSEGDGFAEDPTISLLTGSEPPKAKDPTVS
# Method in brief: as §1
# [4] = molecular target: T2, SPIC (Homo sapiens, UniProt Q8N5J4 1-248); conditions: protein: recombinant; tags: N-terminal GST; dsDNA, one strand shown
# T2 sequence: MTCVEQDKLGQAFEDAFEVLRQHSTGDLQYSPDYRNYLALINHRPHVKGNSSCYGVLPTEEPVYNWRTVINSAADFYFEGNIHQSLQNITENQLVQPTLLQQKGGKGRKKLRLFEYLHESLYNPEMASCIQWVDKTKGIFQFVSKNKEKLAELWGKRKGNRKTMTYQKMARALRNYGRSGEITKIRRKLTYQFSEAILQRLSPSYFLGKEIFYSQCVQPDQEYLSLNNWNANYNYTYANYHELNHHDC
# Method in brief: as §1
# [5] = molecular target: ELF4 (Homo sapiens, UniProt Q99607 1-663); conditions: protein: recombinant; tags: N-terminal GST; dsDNA, one strand shown
# Sequence of ELF4 (Q99607 whole entry): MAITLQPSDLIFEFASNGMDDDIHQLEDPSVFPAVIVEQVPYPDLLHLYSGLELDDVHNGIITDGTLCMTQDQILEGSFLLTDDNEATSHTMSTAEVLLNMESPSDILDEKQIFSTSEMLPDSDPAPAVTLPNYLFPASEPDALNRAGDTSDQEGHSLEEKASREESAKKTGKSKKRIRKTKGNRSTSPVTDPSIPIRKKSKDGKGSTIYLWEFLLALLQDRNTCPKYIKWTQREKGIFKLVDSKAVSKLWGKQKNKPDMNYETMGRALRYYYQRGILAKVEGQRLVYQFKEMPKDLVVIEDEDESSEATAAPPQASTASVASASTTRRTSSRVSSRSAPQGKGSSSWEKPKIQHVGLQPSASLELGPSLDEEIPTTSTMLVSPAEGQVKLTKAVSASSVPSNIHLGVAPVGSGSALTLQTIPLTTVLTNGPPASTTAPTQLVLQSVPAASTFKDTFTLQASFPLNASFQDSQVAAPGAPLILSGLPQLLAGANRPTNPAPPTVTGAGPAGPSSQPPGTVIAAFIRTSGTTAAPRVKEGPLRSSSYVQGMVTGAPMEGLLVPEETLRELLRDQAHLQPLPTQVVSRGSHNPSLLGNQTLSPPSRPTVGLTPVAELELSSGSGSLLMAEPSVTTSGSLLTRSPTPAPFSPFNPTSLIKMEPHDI
# Method in brief: as §1
# [6] = molecular target: T3, ELK4 (Homo sapiens, UniProt P28324-2 1-405); conditions: protein: recombinant; tags: N-terminal GST; dsDNA, one strand shown
# T3 sequence: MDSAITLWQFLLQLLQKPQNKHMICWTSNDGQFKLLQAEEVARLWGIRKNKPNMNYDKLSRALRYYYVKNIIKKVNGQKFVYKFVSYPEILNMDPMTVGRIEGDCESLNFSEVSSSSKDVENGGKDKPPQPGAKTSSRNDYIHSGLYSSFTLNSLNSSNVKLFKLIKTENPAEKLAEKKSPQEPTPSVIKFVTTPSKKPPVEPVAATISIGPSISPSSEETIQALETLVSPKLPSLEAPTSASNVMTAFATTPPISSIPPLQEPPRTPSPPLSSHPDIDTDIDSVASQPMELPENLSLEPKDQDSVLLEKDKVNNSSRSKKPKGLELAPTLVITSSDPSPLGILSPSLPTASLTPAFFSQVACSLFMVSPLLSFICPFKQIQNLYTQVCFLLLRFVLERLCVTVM
# Method in brief: as §1
# [7] = molecular target: T4, ETV2 (Homo sapiens, UniProt O00321 1-342); conditions: protein: recombinant; tags: N-terminal GST; dsDNA, one strand shown
# T4 sequence: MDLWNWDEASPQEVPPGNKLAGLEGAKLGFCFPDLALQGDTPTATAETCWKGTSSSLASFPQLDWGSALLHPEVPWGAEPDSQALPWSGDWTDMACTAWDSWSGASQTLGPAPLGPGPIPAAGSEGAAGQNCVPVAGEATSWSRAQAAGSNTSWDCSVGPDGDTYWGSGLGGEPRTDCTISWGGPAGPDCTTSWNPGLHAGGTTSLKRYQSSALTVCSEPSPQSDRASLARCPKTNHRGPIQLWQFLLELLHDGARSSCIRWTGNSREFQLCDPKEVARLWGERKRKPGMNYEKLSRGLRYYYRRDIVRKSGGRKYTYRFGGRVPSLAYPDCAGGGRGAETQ
# Method in brief: as §1
# [8] = molecular target: T5, ELF3 (Homo sapiens, UniProt P78545 1-371); conditions: protein: recombinant; tags: N-terminal GST; dsDNA, one strand shown
# T5 sequence: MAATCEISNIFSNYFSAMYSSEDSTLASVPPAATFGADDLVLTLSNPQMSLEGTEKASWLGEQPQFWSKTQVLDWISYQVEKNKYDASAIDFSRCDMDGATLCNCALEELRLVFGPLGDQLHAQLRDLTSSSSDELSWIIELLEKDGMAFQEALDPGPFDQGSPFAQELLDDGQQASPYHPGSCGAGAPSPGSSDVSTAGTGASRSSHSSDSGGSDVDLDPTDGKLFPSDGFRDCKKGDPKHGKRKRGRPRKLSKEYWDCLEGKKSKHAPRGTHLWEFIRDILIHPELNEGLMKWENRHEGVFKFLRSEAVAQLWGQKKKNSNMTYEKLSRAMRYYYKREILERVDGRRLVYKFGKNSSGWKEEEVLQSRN
# Method in brief: as §1
# [9] = molecular target: CRX (Homo sapiens, UniProt O43186 1-299); conditions: protein: recombinant; tags: N-terminal GST; dsDNA, one strand shown
# Sequence of CRX (O43186 whole entry): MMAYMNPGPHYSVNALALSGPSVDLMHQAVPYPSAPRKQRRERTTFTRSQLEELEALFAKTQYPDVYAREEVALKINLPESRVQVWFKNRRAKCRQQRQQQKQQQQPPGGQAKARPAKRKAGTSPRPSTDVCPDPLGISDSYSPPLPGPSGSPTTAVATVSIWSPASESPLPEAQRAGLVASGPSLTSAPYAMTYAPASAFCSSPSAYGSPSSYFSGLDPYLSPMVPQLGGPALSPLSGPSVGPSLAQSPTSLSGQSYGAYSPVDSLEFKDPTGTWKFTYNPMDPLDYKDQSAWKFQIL
# Method in brief: as §1
# [10] = molecular target: ETV1 (Homo sapiens, UniProt P50549 1-477); conditions: protein: recombinant; tags: N-terminal GST; dsDNA, one strand shown
# Sequence of ETV1 (P50549 whole entry): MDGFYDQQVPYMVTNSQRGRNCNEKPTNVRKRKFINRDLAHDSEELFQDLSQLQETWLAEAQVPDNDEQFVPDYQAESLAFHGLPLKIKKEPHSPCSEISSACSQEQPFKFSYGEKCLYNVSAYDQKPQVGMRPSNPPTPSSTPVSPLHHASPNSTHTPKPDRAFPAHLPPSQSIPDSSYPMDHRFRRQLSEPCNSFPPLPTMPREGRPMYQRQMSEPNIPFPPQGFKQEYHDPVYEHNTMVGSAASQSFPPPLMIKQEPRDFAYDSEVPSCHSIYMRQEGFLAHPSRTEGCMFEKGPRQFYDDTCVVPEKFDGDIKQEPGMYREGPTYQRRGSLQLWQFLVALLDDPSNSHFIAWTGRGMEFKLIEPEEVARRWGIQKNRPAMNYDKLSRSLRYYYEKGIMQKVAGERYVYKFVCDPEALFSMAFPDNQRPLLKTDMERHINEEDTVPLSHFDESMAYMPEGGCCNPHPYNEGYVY
# Method in brief: as §1
# [11] = molecular target: T6, ERF (Homo sapiens, UniProt P50548 1-548); conditions: protein: recombinant; tags: N-terminal GST; dsDNA, one strand shown
# T6 sequence: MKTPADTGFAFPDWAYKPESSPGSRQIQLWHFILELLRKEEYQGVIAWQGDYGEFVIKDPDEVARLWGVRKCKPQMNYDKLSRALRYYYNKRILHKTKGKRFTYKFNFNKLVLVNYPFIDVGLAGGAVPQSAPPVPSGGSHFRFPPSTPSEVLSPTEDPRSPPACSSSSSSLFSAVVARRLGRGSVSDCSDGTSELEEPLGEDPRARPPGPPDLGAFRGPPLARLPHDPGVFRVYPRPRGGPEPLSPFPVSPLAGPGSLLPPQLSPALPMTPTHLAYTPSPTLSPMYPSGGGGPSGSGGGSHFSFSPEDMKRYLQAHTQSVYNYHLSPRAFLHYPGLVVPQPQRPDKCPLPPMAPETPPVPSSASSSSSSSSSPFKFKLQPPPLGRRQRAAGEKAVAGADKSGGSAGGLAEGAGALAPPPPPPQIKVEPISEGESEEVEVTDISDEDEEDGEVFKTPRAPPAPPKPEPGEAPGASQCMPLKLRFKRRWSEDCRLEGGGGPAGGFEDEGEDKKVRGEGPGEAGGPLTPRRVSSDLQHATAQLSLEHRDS
# Method in brief: as §1
# [12] = molecular target: T7, ETV3L (Homo sapiens, UniProt Q6ZN32 1-361); conditions: protein: recombinant; tags: N-terminal GST; dsDNA, one strand shown
# T7 sequence: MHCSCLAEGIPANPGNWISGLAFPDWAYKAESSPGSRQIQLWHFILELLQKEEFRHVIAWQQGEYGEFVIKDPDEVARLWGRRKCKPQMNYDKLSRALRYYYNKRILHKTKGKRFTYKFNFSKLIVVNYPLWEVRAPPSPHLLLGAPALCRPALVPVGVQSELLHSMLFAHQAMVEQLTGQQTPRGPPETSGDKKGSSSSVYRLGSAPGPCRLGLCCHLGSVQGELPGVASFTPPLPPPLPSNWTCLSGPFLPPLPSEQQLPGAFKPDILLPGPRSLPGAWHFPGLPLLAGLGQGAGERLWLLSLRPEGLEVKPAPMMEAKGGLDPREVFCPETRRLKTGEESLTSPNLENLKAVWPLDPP
# Method in brief: as §1
# [13] = molecular target: T8, ETS2 (Homo sapiens, UniProt P15036 1-469); conditions: protein: recombinant; tags: N-terminal GST; dsDNA, one strand shown
# T8 sequence: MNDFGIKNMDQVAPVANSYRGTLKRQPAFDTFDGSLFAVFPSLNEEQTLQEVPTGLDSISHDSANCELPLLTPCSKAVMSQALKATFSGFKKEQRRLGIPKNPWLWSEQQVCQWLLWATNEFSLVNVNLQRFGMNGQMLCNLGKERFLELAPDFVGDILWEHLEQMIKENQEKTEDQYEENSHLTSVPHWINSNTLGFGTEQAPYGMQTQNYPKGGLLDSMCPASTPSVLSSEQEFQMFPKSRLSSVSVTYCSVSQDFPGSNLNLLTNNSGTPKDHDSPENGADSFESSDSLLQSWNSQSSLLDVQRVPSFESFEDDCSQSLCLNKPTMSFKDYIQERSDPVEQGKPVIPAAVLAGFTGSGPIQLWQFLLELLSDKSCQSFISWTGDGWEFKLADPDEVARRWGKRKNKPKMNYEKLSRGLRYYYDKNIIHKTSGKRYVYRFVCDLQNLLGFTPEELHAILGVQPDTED
# Method in brief: as §1
# [14] = molecular target: T9, SPDEF (Homo sapiens, UniProt O95238 1-335); conditions: protein: recombinant; tags: N-terminal GST; dsDNA, one strand shown
# T9 sequence: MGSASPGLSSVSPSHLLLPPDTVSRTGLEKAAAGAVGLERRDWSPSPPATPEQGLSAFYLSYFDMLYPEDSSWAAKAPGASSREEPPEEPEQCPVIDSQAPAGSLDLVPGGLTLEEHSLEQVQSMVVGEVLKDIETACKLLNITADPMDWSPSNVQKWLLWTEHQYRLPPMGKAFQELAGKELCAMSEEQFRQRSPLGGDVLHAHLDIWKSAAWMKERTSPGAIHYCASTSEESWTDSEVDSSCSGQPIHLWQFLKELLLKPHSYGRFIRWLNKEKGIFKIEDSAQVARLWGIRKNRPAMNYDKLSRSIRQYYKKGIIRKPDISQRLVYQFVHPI
# Method in brief: as §1
# [15] = molecular target: T10, ETV7 (Homo sapiens, UniProt Q9Y603 1-341); conditions: protein: recombinant; tags: N-terminal GST; dsDNA, one strand shown
# T10 sequence: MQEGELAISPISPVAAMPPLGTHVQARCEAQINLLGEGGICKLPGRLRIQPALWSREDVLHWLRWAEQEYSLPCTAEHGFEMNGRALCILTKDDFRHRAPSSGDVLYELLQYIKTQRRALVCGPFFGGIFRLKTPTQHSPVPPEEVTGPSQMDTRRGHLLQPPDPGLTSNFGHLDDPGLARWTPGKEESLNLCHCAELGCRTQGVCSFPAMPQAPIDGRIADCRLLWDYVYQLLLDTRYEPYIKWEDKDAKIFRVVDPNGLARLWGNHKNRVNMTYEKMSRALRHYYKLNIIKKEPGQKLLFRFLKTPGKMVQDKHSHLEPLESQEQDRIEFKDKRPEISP
# Method in brief: as §1
# [16] = molecular target: T11, ELF5 (Homo sapiens, UniProt Q9UKW6-2 1-255); conditions: protein: recombinant; tags: N-terminal GST; dsDNA, one strand shown
# T11 sequence: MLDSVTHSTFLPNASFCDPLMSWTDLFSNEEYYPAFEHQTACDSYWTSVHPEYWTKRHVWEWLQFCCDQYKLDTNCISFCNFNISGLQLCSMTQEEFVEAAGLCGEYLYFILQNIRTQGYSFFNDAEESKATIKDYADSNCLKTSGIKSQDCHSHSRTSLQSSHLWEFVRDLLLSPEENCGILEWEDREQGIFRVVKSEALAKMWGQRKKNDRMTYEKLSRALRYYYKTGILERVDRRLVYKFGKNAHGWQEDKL
# Method in brief: as §1
# [17] = molecular target: T12, ETV3 (Homo sapiens, UniProt P41162-2 1-143); conditions: protein: recombinant; tags: N-terminal GST; dsDNA, one strand shown
# T12 sequence: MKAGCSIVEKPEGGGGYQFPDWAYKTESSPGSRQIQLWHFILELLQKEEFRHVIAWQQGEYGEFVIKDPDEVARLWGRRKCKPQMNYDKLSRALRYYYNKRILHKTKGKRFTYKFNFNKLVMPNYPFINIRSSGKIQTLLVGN
# Method in brief: as §1
# [18] = molecular target: ETV6 (Homo sapiens, UniProt P41212 1-452); conditions: protein: recombinant; tags: N-terminal GST; dsDNA, one strand shown
# Sequence of ETV6 (P41212 whole entry): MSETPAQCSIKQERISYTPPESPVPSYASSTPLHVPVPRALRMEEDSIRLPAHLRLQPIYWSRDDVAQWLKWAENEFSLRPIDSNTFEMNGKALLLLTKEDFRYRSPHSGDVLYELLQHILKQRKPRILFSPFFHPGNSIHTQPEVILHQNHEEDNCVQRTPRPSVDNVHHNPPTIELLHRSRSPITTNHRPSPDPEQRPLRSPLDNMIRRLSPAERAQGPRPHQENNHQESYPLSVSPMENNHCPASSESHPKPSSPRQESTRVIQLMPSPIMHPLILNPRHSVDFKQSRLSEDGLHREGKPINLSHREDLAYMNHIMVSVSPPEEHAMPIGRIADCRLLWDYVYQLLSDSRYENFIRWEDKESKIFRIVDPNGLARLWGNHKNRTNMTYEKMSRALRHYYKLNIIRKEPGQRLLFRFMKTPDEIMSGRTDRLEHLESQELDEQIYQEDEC
# Method in brief: as §1
sequence,measurement,setting,value
TCCTAT,binding signal,[1],"1.41 fold enrichment (6-mer frequency, TF over GST control)"
same,binding signal,[2],"1.47 fold enrichment (6-mer frequency, TF over GST control)"
same,binding signal,[3],"1.41 fold enrichment (6-mer frequency, TF over GST control)"
same,binding signal,[4],"1.68 fold enrichment (6-mer frequency, TF over GST control)"
same,binding signal,[5],"1.46 fold enrichment (6-mer frequency, TF over GST control)"
same,binding signal,[6],"1.49 fold enrichment (6-mer frequency, TF over GST control)"
same,binding signal,[7],"1.56 fold enrichment (6-mer frequency, TF over GST control)"
same,binding signal,[8],"1.74 fold enrichment (6-mer frequency, TF over GST control)"
same,binding signal,[9],"1.68 fold enrichment (6-mer frequency, TF over GST control)"
same,binding signal,[10],"1.57 fold enrichment (6-mer frequency, TF over GST control)"
same,binding signal,[11],"1.56 fold enrichment (6-mer frequency, TF over GST control)"
same,binding signal,[12],"1.5 fold enrichment (6-mer frequency, TF over GST control)"
same,binding signal,[13],"1.65 fold enrichment (6-mer frequency, TF over GST control)"
same,binding signal,[14],"1.72 fold enrichment (6-mer frequency, TF over GST control)"
same,binding signal,[15],"1.53 fold enrichment (6-mer frequency, TF over GST control)"
same,binding signal,[16],"1.56 fold enrichment (6-mer frequency, TF over GST control)"
same,binding signal,[17],"1.64 fold enrichment (6-mer frequency, TF over GST control)"
same,binding signal,[18],"1.66 fold enrichment (6-mer frequency, TF over GST control)"
